# Where “and” joins values, the source holds several entries; their conditions need not be identical. Equal entries are not always repeated. Records with an inconclusive call do not appear. Unmarked numbers belong to inactive results. Calls of active or inactive are those of the source. Calls come from the whole dose curve; as a rule, active = well fitted activation curve with a large enough effect; inconclusive = small, poorly fitted or top-dose-only effect; inactive = no such curve, though single readings can be large or run the other way.
# Molecular target: Cellular tumor antigen p53 (Homo sapiens) (UniProt P04637)
# Assay: Primary qHTS for small molecule compounds that upregulate eGFP-tagged delta133p53alpha (in N-terminal) cells. (AID 2060322); note: nearly all actives have a fitted effect of over 75% in size;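 for activation: series mostly up to about 56 µM; 0% = DMSO vehicle and 100% = reference activator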
# Details: NCI-H358 eGFP-delta133p53alpha fluorescence, 24 h; activation: active compounds read high
# Outline: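 NCI-H358 cells pre-induced 24 h with 10 ng/ml doxycycline to express N-terminal eGFP-delta133p53alpha, then dosed 24 h at 37C without doxycycline; fixed, Hoechst-stained, GFP intensity by laser scanning cytometry, normalized to DMSO (0%) and 57.5 uM 5-azacytidine (100%).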
# Potency is the fitted concentration of half-maximal effect.
# Chain of Cellular tumor antigen p53 (Homo sapiens) (P04637 whole entry, looked up): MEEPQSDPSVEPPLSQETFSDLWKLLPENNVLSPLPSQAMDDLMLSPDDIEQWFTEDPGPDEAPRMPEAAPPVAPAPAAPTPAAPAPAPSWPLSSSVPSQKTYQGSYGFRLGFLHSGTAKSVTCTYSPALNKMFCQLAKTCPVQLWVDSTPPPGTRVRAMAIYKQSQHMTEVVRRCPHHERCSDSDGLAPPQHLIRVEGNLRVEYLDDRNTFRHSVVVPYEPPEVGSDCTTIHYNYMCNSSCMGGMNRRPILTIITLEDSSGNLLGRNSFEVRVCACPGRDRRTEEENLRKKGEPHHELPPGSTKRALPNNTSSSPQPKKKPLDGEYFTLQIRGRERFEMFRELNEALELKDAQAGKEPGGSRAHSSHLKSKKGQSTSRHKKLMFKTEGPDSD
Compound,activation,Potency
C=CCOC(Cn1ccnc1)c1ccc(Cl)cc1Cl (centres undefined),6.69%,–
CCN(CC)CCN1C(=O)CN=C(c2ccccc2F)c2cc(Cl)ccc21,11.9%,–
COCC(=O)N(c1c(C)cccc1C)C(C)C(=O)OC (centres undefined),18.6%,–
CC(C)NCC(O)c1ccc([N+](=O)[O-])cc1 (centres undefined),16.4%,–
O=C1OC(c2ccc(O)c(S(=O)(=O)O)c2)(c2ccc(O)c(S(=O)(=O)O)c2)c2c(Br)c(Br)c(Br)c(Br)c21,25.4%,–
CC(=O)O[C@@]12CO[C@H]1C[C@H](O)[C@@]1(C)C(=O)[C@H](O)C3=C(C)[C@@H](O)C[C@@](O)([C@@H](OC(=O)c4ccccc4)[C@@H]21)C3(C)C,–,30.6 µM (active)
COC[C@H]1OC(=O)c2coc3c2[C@@]1(C)C1=C(C3=O)[C@@H]2CC[C@H](O)[C@@]2(C)C[C@@H]1OC(C)=O,13.2%,–
CC(C)=CC1C(C(=O)OCN2C(=O)C3=C(CCCC3)C2=O)C1(C)C (centres undefined),17.6%,–
Oc1ccc2[nH]cc(CCCCN3CC=C(c4ccccc4)CC3)c2c1,22%,–
C[N+]1(C)[C@@H]2CC[C@H]1CC(OC(=O)C(CO)c1ccccc1)C2 (some centres undefined),25.4%,–
O=C1CCC[C@@H]2[C@H]3CCCN4CCC[C@@H](CN12)[C@@H]34,30.7%,–
CCO/N=C(\CC)C1=C(O)CC(c2c(C)cc(C)cc2C)CC1=O (centres undefined),16.7%,–
c1ccc2c(c1)Nc1ccccc1S2,13% and 14.2%,–
O=C(O)c1ccnc2cc(C(OCCN3CCC(F)(F)CC3)c3ccccc3Cl)[nH]c12 (centres undefined),-26.8%,–

# — PubChem BioAssay (NCATS)
